Screens (PubChem BioAssay)
Mtb bLac sens = beta-lactam sensitization of Mtb H37Rv | M. tuberculosis H37Rv growth with meropenem, percent inhibition | inhibition, % at 25 µM | AID 434955 | actives 0.27% (n = 330,000); call rule not given here;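 further: growth measured after seven days incubation then overnight dye step; 0% = bacteria only wells and 100% = bacteria with antibiotic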
RecA intein inh = blocks M. tuberculosis RecA intein splicing | cell-free RecA intein splicing, fluorescence | inhibition, % (test concentration not listed) | P9WHJ3 | actives 0.75% (n = 290,000); in the data active means inhibition above about 30%; inconclusive means no clear call, values can overlap the other calls;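 further: 0% = vehicle wells and 100% = reference inhibitor control wells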
MazEF act = MazEF (E. coli) toxin RNase activation; P0AE70; activation, % at 20 µM; FAM/BHQ RNA-DNA oligo cleavage fluorescence, 5 h; actives 0.32% (n = 350,000); in the data active means activation above about 50%
Target sequence (P0AE70 whole entry, looked up): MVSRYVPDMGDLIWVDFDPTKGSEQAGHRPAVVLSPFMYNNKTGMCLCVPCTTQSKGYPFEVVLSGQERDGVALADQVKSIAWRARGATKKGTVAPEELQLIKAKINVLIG
Rv3671c protease = inhibitors of M. tuberculosis serine protease Rv3671c; P9WHR9; inhibition, % at 5.96 µM; actives 0.048% (n = 320,000); AID 2606; in the data active means inhibition above about 38%;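 further: extracellular domain of Rv3671c used as enzyme; 0% = enzyme with DMSO and 100% = no enzyme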
TcdB GH inh = inhibitors of Clostridioides difficile toxin B glycohydrolase; P18177; TcdB glycohydrolase enzymatic assay, plate reader; inhibition, % at 9.99 µM; actives 0.24% (n = 350,000); AID 652162; in the data active means inhibition above about 10%
UGM FP inh = blocks M. tuberculosis UGM enzyme | P9WIQ1 | purified UGM, fluorescence polarization probe displacement | inhibition, % at 10 µM | actives 0.06% (n = 320,000) | AID 504406; in the data active means inhibition above about 10%, passing the limit was not always enough; inconclusive means no clear call, values can overlap the other calls
Target sequence (P9WIQ1 whole entry, looked up): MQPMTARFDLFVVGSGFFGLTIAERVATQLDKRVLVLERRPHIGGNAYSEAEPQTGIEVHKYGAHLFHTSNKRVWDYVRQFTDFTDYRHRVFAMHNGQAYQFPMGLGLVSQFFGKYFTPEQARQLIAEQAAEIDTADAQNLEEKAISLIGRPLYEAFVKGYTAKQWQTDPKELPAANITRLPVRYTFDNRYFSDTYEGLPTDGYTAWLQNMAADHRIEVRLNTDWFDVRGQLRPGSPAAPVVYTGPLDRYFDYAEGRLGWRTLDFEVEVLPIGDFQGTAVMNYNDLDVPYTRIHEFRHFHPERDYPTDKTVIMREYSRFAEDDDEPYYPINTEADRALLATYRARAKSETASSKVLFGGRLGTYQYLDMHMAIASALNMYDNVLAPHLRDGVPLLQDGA
* = called active by the depositor; ? = inconclusive; nt = no result given; + = active, no number. Shown are actives, neighbours in structure and some others; about 0.97% of the full set was active somewhere.

SMILES | Mtb bLac sens | RecA intein inh | MazEF act | Rv3671c protease | TcdB GH inh | UGM FP inh
Cc1ccc(NC(=O)N2Cc3ccccc3CC2C(=O)NC(C)(C)C)cc1 (configuration not stated) | -6 | -1 | -8 | 6 | nt | -3
CC(=O)c1c(C)[nH]c(C(=O)OCC(=O)Nc2cc(S(=O)(=O)N3CCCC3)ccc2Cl)c1C | 3 | 7 | 19 | -12 | nt | -2
CCN(CC)c1ccc(/C=C2\C(=O)c3ccc(C(=O)O)cc3C2=O)cc1 | 4 | nt | 52* | -23 | nt | -21
Cc1[nH]n(-c2ccccc2)c(=O)c1/C=N/N1CCOCC1 | -3 | 46* | 13 | -5 | 1 | 5
COc1cc(/C=N/NC(=O)Cn2nnc3ccccc32)ccc1O | -3 | -3 | 6 | -6 | 12* | -2
NNS(=O)(=O)c1ccc(N2CCCC2=O)c([N+](=O)[O-])c1 | -1 | 0 | 227* | 3 | -3 | -1
Cc1nc2ccccc2c2c1C(=O)N(C(C)C)C2=O | -7 | 41* | -5 | -6 | 0 | -1
COc1cc(/C=N/NC(=O)c2cccc([N+](=O)[O-])c2)ccc1O | 17 | -5 | 6 | 3 | 12* | -3
CC1CCN(S(=O)(=O)c2ccc(NN=C(C#N)C#N)cc2)CC1 | -1 | nt | nt | -36 | nt | nt
CCN(CC)c1c([N+](=O)[O-])c(=O)n(C)c2ccccc12 | 10 | -2 | 0 | 3 | 6 | -2
CCOC(=O)c1cnc(SCC(=O)N2CCN(c3ccccc3)CC2)nc1N | -6 | 0 | 7 | -2 | nt | 0
C[C@@H]1CCCCO[C@H](CN(C)Cc2ccc(C(=O)O)cc2)[C@H](C)CN([C@H](C)CO)C(=O)c2cc(NC(=O)c3ccccc3)ccc2O1 | nt | nt | nt | nt | -2 | nt
CCOC(=O)C1=C(C)N=c2s/c(=C/c3ccc(OCC(=O)O)c(OC)c3)c(=O)n2C1c1ccc(Cl)cc1 (configuration not stated) | 5 | -13 | 14 | -9 | 2 | -1
O=C1/C(=C/c2ccccc2)N=C(N2CCOCC2)N1c1cccc(Cl)c1 | 5 | 1 | 2 | -9 | 0 | -2
C[C@H](CO)N1C[C@H](C)[C@H](CN(C)C(=O)Nc2ccc(C(F)(F)F)cc2)Oc2c(NC(=O)c3nc4ccccc4s3)cccc2C1=O | nt | nt | nt | nt | 1 | nt
CC(=O)/C(N=Nc1cc(C)ccc1O)=C(\C)O | 0 | -7 | 105* | 14 | -1 | 2
CCCCOc1cccc(C2C(C(=O)c3ccc(C)o3)=C(O)C(=O)N2c2nnc(C)s2)c1 (configuration not stated) | nt | 1 | 154* | nt | 2 | nt
O=c1oc2cc(O)c(Cl)cc2c2ccccc12 | 65 | -4 | 8 | 4 | nt | 1
Nc1nc(CCl)nc(Nc2ccc3ccccc3c2)n1 | nt | 46* | 1 | nt | 1 | nt
COc1cc(C=NNC(=O)c2ccccc2-n2cccc2)ccc1O | -6 | nt | -12 | 13 | 13* | 1
Oc1ccccc1OCc1nc2ccccc2s1 | -4 | -2 | 1 | -5 | nt | 2
COc1ccc(NC(=O)Nc2ccc3c(c2)C(=O)N([C@@H](C)CO)C[C@H](C)[C@@H](CN(C)S(=O)(=O)c2ccc(C)cc2)OCCCC[C@@H](C)O3)cc1 | nt | nt | nt | nt | -2 | nt
CCOC(=O)CSc1nc2ccc(C)cc2cc1C#N | 7 | -4 | 296* | -11 | 1 | 0
CCN1CCN(C2=CC3=CC(=C(C#N)C#N)CCC3CC2)CC1 (configuration not stated) | nt | nt | + | nt | nt | nt
Cc1cccc(CSC(Nc2ccc(F)cc2)=C(C#N)C#N)c1 | -3 | 53* | -3 | 2 | nt | 0
SMILES | Mtb bLac sens | RecA intein inh | MazEF act | Rv3671c protease | TcdB GH inh | UGM FP inh
N#C/C(=C\c1cccc(NC(=O)c2ccccc2Cl)c1)C(=O)NCCc1ccccc1 | -2 | 36* | 4 | -17 | 1 | -2
CC1=NN(c2ccc(C(=O)O)cc2)C(=O)/C1=C/c1ccc(-c2ccccc2F)o1 | 88 | 8 | nt | 2 | 3 | 0
CN(C)c1ccc(N/C=C/C(=O)c2ccccc2)cc1 | 19 | 0 | 154* | -71 | nt | -5
Cc1nc2ccc3nc(NC(=O)c4ccc5c(c4)OCCO5)sc3c2s1 | 4 | -4 | -38 | -56 | nt | 0
CCOC(=O)CSc1nc2cc(OC)ccc2cc1C#N | 59 | 0 | 120* | -5 | nt | 1
Cn1cc(/C=C2\SC(=O)N(c3ccccc3)C2=O)c2ccccc21 | -1 | -11 | 35 | 7 | nt | 1
O=C(N/N=C\c1ccc(O)c([N+](=O)[O-])c1)c1ccccc1-n1cccc1 | 0 | -2 | 4 | -9 | nt | 1
O=C1NCN(c2ccccc2)C12CCN(CCCC(c1ccc(F)cc1)c1ccc(F)cc1)CC2 | 100 | 38* | -17 | -1 | 1 | -3
O=C(c1ccccc1)N1CC(=O)N2[C@H](CO)[C@H](c3ccc(C#CC4CC4)cc3)[C@H]2C1 | nt | nt | nt | nt | 0 | nt
Cn1c(=O)c2[nH]c(-c3ccccc3Cl)c(O)c2n(C)c1=O | 15 | -8 | 909* | -13 | -1 | nt
OCCNC(=S)Nc1ccc2nsnc2c1 | -3 | 46* | 12 | -73 | 0 | -1
CN(C)c1ccc(C=C2C=Cc3ccccc32)cc1 | nt | nt | 98* | nt | 1 | nt
O=C(c1csc2c1CCCC2)N1CCN(c2ccc(F)cc2)CC1 | -1 | 8 | 53* | 4 | nt | -1
CCCC(=O)Nc1ccc2c(c1)OC[C@H](C)N(CC1CCOCC1)C[C@@H](C)[C@H](OC)CN(C)C2=O | nt | nt | nt | nt | 0 | nt
C[C@@H]1CN([C@H](C)CO)C(=O)c2cc(NS(=O)(=O)c3cccs3)ccc2O[C@@H](C)CCCCO[C@H]1CN(C)S(=O)(=O)c1ccc(F)cc1 | nt | nt | nt | nt | 1 | nt
COc1cc(/C=C/C(=O)OCC(=O)NC(=O)NC(C)(C)C)ccc1O | 0 | -9 | 5 | 4 | 16* | 2
CCOc1cc2c(cc1C=O)OC(C)C2 (configuration not stated) | -5 | 2 | 0 | -15 | 1 | 3
C[C@@H]1CCCCO[C@@H](CN(C)S(=O)(=O)c2ccccc2)[C@@H](C)CN([C@H](C)CO)C(=O)c2cc(NC(=O)c3ccccc3)ccc2O1 | nt | nt | nt | nt | 0 | nt
COc1ccc(CN(C(=O)CSc2nnc(-c3ccccc3C)o2)c2ccc(F)cc2)cc1 | 54 | 40* | -3 | -11 | nt | 2
C[C@@H]1CN([C@H](C)CO)C(=O)c2cc(NC(=O)Nc3ccc(F)cc3)ccc2O[C@@H]1CN(C)C(=O)Nc1ccccc1 | nt | nt | nt | nt | 1 | nt
COc1ccc(C(=O)NCCCCc2ccccc2)cc1 | 8 | 1 | 0 | -4 | 1 | 4
O=C(NC(=S)Nc1ccc(O)cc1)c1ccccc1Cl | 1 | -9 | 8 | -5 | 17* | 0
C[C@@H]1CN([C@@H](C)CO)C(=O)Cc2cc(NC(=O)NC3CCCCC3)ccc2O[C@@H]1CN(C)Cc1ccc(C(F)(F)F)cc1 | nt | nt | nt | nt | -1 | nt
Cc1ccccc1S(=O)(=O)N1C[C@H](O)COC[C@@H]2O[C@H](CC(=O)NCCc3ccccc3)CC[C@H]21 | nt | nt | nt | nt | -1 | nt
CC(C)(C)c1cc[n+](-c2[nH]c(=O)sc2/C=N/NC([S-])=Nc2ccccc2)cc1 | 2 | -6 | -89 | 9 | -3 | 18*
